# Compound activity from PubChem.
# Mcl-1 Bim block: disrupts Bim peptide binding to human Mcl-1; Q07820; Bead-based flow cytometry, Bim peptide-Mcl-1 binding; inhibition, % at 10 µM; actives 0.1% (n = 190,000); in the data active means inhibition above about 40%;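 further: 0% = no compound tracer wells and 100% = peptide blocker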
# Mcl1-Noxa inh: Mcl-1/Noxa interaction inhibition | Q07820 | TR-FRET Mcl-1/Noxa peptide binding, 2 h | inhibition, % at 21.7 µM | actives 1.5% (n = 220,000);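 active means compounds that cut the protein-peptide binding signal by more than 50% relative to plate controls in a single-dose test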;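 further: His-tagged Mcl-1 with rhodamine Noxa BH3 peptide and terbium anti-His antibody; 0% = Mcl-1 plus Noxa peptide wells and 100% = peptide-only wells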
# Mcl1 Bid PPI: disrupts binding of human Mcl-1 to Bid peptide. TR-FRET Mcl-1/Bid-Dy647 peptide binding, 1536-well. inhibition, % at 21.7 µM. actives 0.97% (n = 220,000);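 active means compounds that cut the binding signal by more than half at the single screening dose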;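 further: His-tagged Mcl-1 with europium anti-His antibody binding Bid BH3 peptide; 0% = Mcl-1 plus peptide wells and 100% = peptide-only wells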
# NCF1 inh: inhibitors of human p47phox binding. p47phox/p22phox peptide binding, fluorescence polarization, 2 h. inhibition, % at 24.7 µM. actives 0.53% (n = 220,000). AID 1274;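 active means inhibition above about 30%, limit read from the data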;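 further: 0% = p47phox with labelled peptide and 100% = labelled peptide alone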
# Target sequence (P14598 whole entry, looked up): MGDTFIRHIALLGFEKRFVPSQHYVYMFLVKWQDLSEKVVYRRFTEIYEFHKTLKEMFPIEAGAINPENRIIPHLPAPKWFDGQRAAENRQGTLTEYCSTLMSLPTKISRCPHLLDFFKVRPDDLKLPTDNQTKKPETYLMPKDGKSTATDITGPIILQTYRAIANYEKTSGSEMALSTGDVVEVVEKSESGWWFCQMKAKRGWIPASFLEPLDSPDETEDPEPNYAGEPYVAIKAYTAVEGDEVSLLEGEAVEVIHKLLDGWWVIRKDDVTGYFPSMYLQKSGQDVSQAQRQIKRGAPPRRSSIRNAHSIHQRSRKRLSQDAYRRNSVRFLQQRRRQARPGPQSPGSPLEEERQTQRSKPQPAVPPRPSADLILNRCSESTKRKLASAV
# 14-3-3 Bad inh: disrupts binding of bovine 14-3-3 zeta to phospho-Bad peptide; actives 0.71% (n = 220,000); inhibition, % at 21.7 µM; TR-FRET 14-3-3zeta/Dy647-pBad peptide displacement, 1 h; AID 781; P63103;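 active means inhibition above about 70%, limit read from the data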;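 further: 0% = full 14-3-3 plus peptide FRET controls and 100% = background without 14-3-3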
# * = called active by the depositor; · = no result given; + = active, no number; [ ] = remark or other dose. Most compounds without a hit are left out; they make up all but 3.2% or so of the library.
SMILES,Mcl-1 Bim block,Mcl1-Noxa inh,Mcl1 Bid PPI,NCF1 inh,14-3-3 Bad inh
CS(=O)(=O)N(CC(=O)NCc1ccncc1)C1CCCCC1,3,-2,-23,-5,-6
Nc1ccc(-c2nc3ccc([N+](=O)[O-])cc3[nH]2)cc1,2,51*,-20,-25,-10
CCOC(=O)CCc1c(C)c2ccc(OCc3cc([N+](=O)[O-])ccc3OC)c(C)c2oc1=O,-2,28,45,30*,40
CN1CCc2cccc3c2[C@H]1Cc1ccc(O)c(O)c1-3,7,88*,-65,19,11
O=C(Nc1ccc(S(=O)(=O)Nc2ncccn2)cc1)c1ccc2ncsc2c1,·,60*,90*,-63,81*
CCC(C)/C(C)=N/NC(=O)CSc1nc2ccccc2[nH]1 (centres undefined),-1,17,-31,-8,6
O=C(O)CC(NC(=O)COc1ccc(Cl)cc1Cl)C(=O)O (centres undefined),-2,20,72*,3,0
Brc1cccc(CSc2nnc(-c3ccncc3)o2)c1,-1,10,-16,-7,-4
Clc1ccccc1OCCN1CCCCC1,-3,16,20,-3,67
Cc1ccc([N+](=O)[O-])cc1N=Nc1c(-c2ccc([N+](=O)[O-])cc2)[nH]n(C(N)=S)c1=O,0,111*,68*,4,43
CCN(CC)c1ccc(NC(=O)c2cnn(CC)c2)cc1,-3,66*,18,17,-5
CSc1cccc(CN2CCN(CCC(C)C)C(CCO)C2)c1 (centres undefined),-6,10,-27,-2,-7
Cc1ccccc1CN(c1ccc(C(=O)NCc2ccccn2)cc1)S(C)(=O)=O,0,8,-21,-17,-10
O=[N+]([O-])c1ccc(/C=C/C2=NN(c3ccccc3)C(c3ccco3)C2)cc1 (centres undefined),·,4,-13,34*,5
O=C(/C=C\c1ccccc1OC(=O)c1ccccc1F)c1cc2ccccc2o1,-5,-4,-27,-15,-2
CCn1nc(C(=O)Nc2ccc(S(=O)(=O)Nc3nccs3)cc2)c2ccccc2c1=O,5,64*,-29,-23,1
O=C(Nc1ccc(-n2nncc2-c2ccco2)cc1)c1cc2ccccc2oc1=O,0,-58,-120,-2,79*[fluorescence artefact?]
COc1ccc(CC(=O)n2[nH]c(=O)ccc2=O)cc1OC,·,75*,-7,12,4
CCOC(=O)C1CCN(C(=O)c2ccc(Cl)c(S(=O)(=O)N3CCOCC3)c2)CC1,-5,10,-11,-3,-8
COc1ccccc1OCCOc1ccc(/C=C2/C(=N)N3OC(C)=CC3=NC2=O)cc1OC,0,-22,84*,-23,59
Cn1cc(Br)c(C(=O)Nc2nccs2)n1,-8,-4,-11,-5,14
COc1ccc(C(=O)NC(=O)COC(=O)c2ccc3ncsc3c2)cc1,-2,-5,28,-7,78*
NNC(=O)c1ccc(CSc2n[nH]c(=O)[nH]c2=O)cc1,·,9,6,-6,-1
C=CCOC(=O)c1cc(-c2ccc(/C=C3\C(=O)NC(=O)C(C#N)=C3C)o2)ccc1Cl,-6,105*,99*,39*,92*[fluorescence artefact?]
Cc1csc(NC(=O)c2cc(C)nc3ccccc23)n1,0,24,-2,-1,2
SMILES,Mcl-1 Bim block,Mcl1-Noxa inh,Mcl1 Bid PPI,NCF1 inh,14-3-3 Bad inh
N#CC(C#N)=C1NC2(CCCCC2)Cc2ccccc21,·,-4,-5,-9,-4
COc1ccc(N2CCC(CNC(=O)Nc3ccc(C)c(C)c3)C2)cc1 (centres undefined),-4,101*,3,1,8
CCOc1ccc(NC(=O)CC2C(=O)N(c3ccc(OC)cc3)C(=S)N2Cc2ccccn2)cc1 (centres undefined),0,10,82*,-5,-14
CCOC(=O)CC1=CSC2=NS(=O)(=O)CCN12,-4,74*,-3,-4,5
CCOc1ccc(NC(=O)NCC2CCN(c3ccc(OC)cc3)C2)cc1 (centres undefined),-4,-7,-10,-7,2
COc1cc(OC)cc(C(=O)NCC(=O)OCC(=O)N2c3ccccc3NC(=O)C2(C)C)c1,-1,10,-10,7,6
COc1cc(CNCc2ccccn2)ccc1OCc1cccc(Cl)c1,0,21,-23,6,88*
CC1CCC2(CC1)NC(=O)N(CC(=O)N1CCN(S(=O)(=O)c3ccccc3)CC1)C2=O (centres undefined),0,8,-12,-5,-8
COc1ccc2nc(N=Nc3ccc(N(C)C)cc3)sc2c1,3,-2,-17,27,0
O=C1OCC=C1NNC(=O)c1cccnc1,0,25,-41,+,-5
O=C(Nc1ccc2c(c1)OCO2)c1cc2ncc(Br)cn2n1,3,58*,-58,3,·
CC(C)(C)NC(=O)C(=O)NNC(=O)c1cccc(F)c1,-5,-2,-15,5,1
COC(=O)CCCC1=CC2=CC(=O)C(C)(OC(=O)c3cccs3)C(=O)C2=CN1C1CCCC1 (centres undefined),·,0,-97,-10,-6
COc1cccc2c1NC(C(=O)O)C1CC=CC21 (centres undefined),6,101*,75*,-4,42
CCOC(=O)N1CCN(C(=O)c2cnn3c(C(F)(F)F)cc(-c4cccs4)nc23)CC1,1,0,-38,-7,-1
Cc1ccc(CNC(=O)COC(=O)CCCOc2ccc(Cl)cc2Cl)cc1,-2,-10,-12,72*,-6
OC1(c2ccccc2)c2ccccc2-c2ncccc21 (centres undefined),0,13,1,-9,-9
CCOc1ccc(NC(=O)CN2C(=O)CSC2=O)cc1,0,-4,-9,-2,-5
O=C(/C=C/c1ccc(Br)o1)Nc1nnc(C2CC2)s1,·,62*,18,-74,-3
CCCOc1ccc(C(=O)Nc2ccc(N(C)C)cc2)cc1,4,81*,-27,-6,-5
Cc1ccn2c(NC(=O)c3ccccc3)c(-c3cccs3)nc2c1,-3,-2,-21,-34,70*[fluorescence artefact?]
O=C(O)C/C(=C\c1cccc(NC(=O)c2ccccc2Cl)c1)c1nc2ccccc2s1,·,65*,-20,-9,-3
COc1ccc(N2CCN(S(=O)(=O)c3cc(C)ccc3OC)CC2)cc1,1,33,-36,-11,-6
O=C(O)c1cccc(N/N=C/C2=C(Cl)c3cc(Cl)ccc3SC2)c1,4,103*,89*,1,60
CCCC1=C(C(=O)OCC)C(c2sccc2C)n2ncnc2N1 (centres undefined),·,5,1,5,7
Fc1cc2nc(-c3ccncc3)[nH]c2cc1F,1,-9,71*,-11,16
COc1cc(NS(=O)(=O)c2ccc(N/C=C(\C=O)c3nc4ccccc4o3)cc2)nc(OC)n1,-5,20,13,-18,1
Cn1cnnc1Sc1ccc(C(=O)OCC(=O)Nc2cc(Cl)cc(Cl)c2)cc1[N+](=O)[O-],-4,25,-48,-14,86*[fluorescence artefact?]
COc1cc2[nH]c(=S)nc(NC3CCCCCC3)c2cc1OC,13,7,-21,-14,-4
